The structures appear in SMILES notation. The panel holds about 83,000 compounds, 20% with a hit somewhere; the sample as a whole holds those more often.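 48-hour exposure, single concentration, 96-well plates; percent growth endpoint where 0 means no net growth. Active: below 10.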 Unmarked numbers belong to inactive results. Active and inactive are the calls of the source.

For the assay, the system named is A549/ATCC NSCLC. The assay can be described thus: NCI-60 one-dose screen, 48 h (100 = growth as untreated, 0 = no growth, -100 = all killed). Conditions: 10 µM unless noted.
Consider `COc1cc(C2c3cc(OC(C)=O)c(OC)cc3CC3C(=O)OCC32)ccc1OC(C)=O` (centres undefined), for which the growth is 104%.

On to `CCOC(=O)c1ccc(NC(=O)c2nc(-c3cc(OC)c(OC)c(OC)c3)n(-c3ccc(Cl)cc3)n2)cc1`, for which the growth is 88.9%.

For the compound `Cc1nc2sc(C(=O)Nc3cccc(Br)c3)c(N)c2cc1C(O)c1ccccc1` (centres undefined), the growth is 20.4%.

With `OB1OCc2cc(/C=C/c3cccc(C(F)(F)F)c3)ccc21`, the growth is 1.8% (active).

Take `COC(=O)[C@@H](CCCCNC(=O)[C@]12CCC(C)(C)C[C@@H]1C1=CC[C@@H]3[C@@]4(C)C/C(=C/c5ccco5)C(=O)C(C)(C)[C@@H]4CC[C@@]3(C)[C@]1(C)CC2)NC(=O)[C@]12CCC(C)(C)C[C@@H]1C1=CC[C@@H]3[C@@]4(C)C/C(=C/c5ccco5)C(=O)C(C)(C)[C@@H]4CC[C@@]3(C)[C@]1(C)CC2`: the growth is 100%.

Take `COc1c(C(=O)Nc2ccc(C)c(Br)c2)ccc2ccccc12`: the growth was 87.9%.

On to `COC(=O)CC[C@@H]1O[C@@H](c2cccc(C(F)(F)F)c2)[C@@H](O)[C@H]1O`, for which the growth is 107%.

On to `COc1ccc(/C=C(\C#N)n2nnc3cc(F)c(F)cc32)cc1`, for which the growth was 51.7%.

With `CCCC/C(CC)=N\NS(=O)(=O)c1ccc([N+](=O)[O-])cc1`, the growth was 89.1%.

Turning to `CCC(C(=O)[C@@H](C)[C@@H](O)[C@H](C)[C@@H]1O[C@@H]([C@@H](CC)C(=O)ONC(=O)c2ccccc2)CC[C@@H]1C)[C@H]1O[C@]2(C=CC(=O)[C@]3(CC[C@@](C)([C@H]4CC[C@](O)(CC)[C@H](C)O4)O3)O2)[C@H](C)C[C@@H]1C` (some centres undefined), the growth was -19.6% (active).

As to `COC(=O)[C@]12CCC(C)(C)C[C@H]1[C@H]1/C(=N/OCCc3nn[nH]n3)C[C@@H]3[C@@]4(C)CC[C@H](OC(C)=O)C(C)(C)[C@@H]4CC[C@@]3(C)[C@]1(C)CC2`, the growth is 36.8%.

Regarding `N#CC(C#N)N=Nc1ccc(Br)cc1`, the growth is 83.5%.

Turning to `CCOC(=O)NC(C)C`, the growth is 95.7%.

In the case of `CCCNC(=O)Nc1ccc2cc3ccc(NC(=O)NCCC)cc3nc2c1`, the growth is 95.9%.

For `C=CCN=c1sc2c(n1NC(=O)c1cc3ccc1CCc1ccc(cc1)CC3)C(=O)c1ccccc1C2=O`, the growth was 23.3%.

In the case of `Cc1ccc2c(n1)C(=O)C(Br)=C(CC(C)C)C2=O`, the growth is 90.8%.

As to `CC(C)COc1nc2c(c(=O)n(C)c(=O)n2C)n1C`, the growth is 106%.

Regarding `Cc1ccccc1/C=C/C(=O)c1cccc(OCCCCOc2cccc(C(=O)/C=C/c3ccccc3C)c2)c1`, the growth is 84.2%.

In the case of `COc1ccc2cc1Oc1ccc(cc1)C[C@H]1c3c(cc4c(c3Oc3cc5c(cc3OC)CCN(C)[C@@H]5C2)OCO4)CCN1C`, the growth is 47.2%.

For the compound `CCOC(=O)c1csc(NC(=O)COc2ccc(/C=C3\Oc4ccccc4C3=O)cc2)n1`, the growth is 88.7%.

Consider `CC(C)C1=NOC(=O)C1=Cc1cn(-c2ccccc2)nc1-c1ccc(F)cc1`, for which the growth is 81.4%.

For the compound `CCOC(=O)C/C(=N\Nc1cc(=O)[nH]c2ccc(Br)cc12)C(=O)OCC`, the growth is 106%.

In the case of `Cc1cc(=O)n(C(=O)Nc2ccccc2Cl)c2cc(O)ccc12`, the growth was 101%.

As to `CSc1nnc(-c2cc3c([nH]c4ccccc43)c(-c3cccc(O)c3)n2)n1-c1ccccc1`, the growth was 46.1%.
